Assay results taken from ChEMBL document CHEMBL1961873, “Compounds: GSK PKIS; Assays: Nanosyn kinase panel” (2012).

Biological target: T1, cGMP-dependent protein kinase 2 (Homo sapiens) (UniProt Q13237)
T1 sequence (whole entry): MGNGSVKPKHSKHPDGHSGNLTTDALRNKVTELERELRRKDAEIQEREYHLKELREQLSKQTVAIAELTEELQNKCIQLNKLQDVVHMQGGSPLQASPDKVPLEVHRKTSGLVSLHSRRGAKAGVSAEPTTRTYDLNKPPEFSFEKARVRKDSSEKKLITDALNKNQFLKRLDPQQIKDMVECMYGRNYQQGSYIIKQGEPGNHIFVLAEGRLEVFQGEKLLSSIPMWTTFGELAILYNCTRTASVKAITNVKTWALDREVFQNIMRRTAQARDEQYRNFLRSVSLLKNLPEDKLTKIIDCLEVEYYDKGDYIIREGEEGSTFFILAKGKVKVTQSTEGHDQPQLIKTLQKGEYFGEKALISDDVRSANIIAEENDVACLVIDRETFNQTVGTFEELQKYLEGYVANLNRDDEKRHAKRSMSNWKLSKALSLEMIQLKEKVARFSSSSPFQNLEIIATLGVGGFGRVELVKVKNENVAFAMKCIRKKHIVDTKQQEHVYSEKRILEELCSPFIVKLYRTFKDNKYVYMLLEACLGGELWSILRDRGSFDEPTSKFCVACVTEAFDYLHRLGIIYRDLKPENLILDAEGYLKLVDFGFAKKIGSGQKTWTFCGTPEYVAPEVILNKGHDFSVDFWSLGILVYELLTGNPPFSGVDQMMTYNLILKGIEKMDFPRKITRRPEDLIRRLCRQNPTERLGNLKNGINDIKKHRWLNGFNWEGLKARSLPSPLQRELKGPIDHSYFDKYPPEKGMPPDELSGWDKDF
Settings: at 0.1 µM

Row | SMILES | inhibition [%]
1 | CC(C)(CO)CNC(=O)c1ccc2c(c1)/C(=N/Nc1ccc(S(N)(=O)=O)cc1)C(=O)N2 | 2.6
2 | O=C(Nc1n[nH]c2cc(-c3ccc(F)cc3)ccc12)C1CC1 | 3.33
3 | NC(=O)c1sc(-n2cnc3ccc(C(F)(F)F)cc32)cc1OCc1ccccc1Br | 2.01
4 | CCn1c(-c2nonc2N)nc2ccccc21 | 26.9
5 | c1ccc(-c2nc3n(c2-c2ccc4c(c2)OCO4)CCC3)nc1 | 1.67
6 | CCNC(=O)O[C@H]1CN[C@H](C#Cc2cc3ncnc(Nc4ccc(OCc5cccc(F)c5)c(Cl)c4)c3s2)C1 | -0.03
7 | CCn1c(-c2nonc2N)nc2cnc(Oc3cccc(NC(=O)c4ccc(N(C)C)cc4)c3)cc21 | 21.7
8 | CC(=O)Nc1cccc(C#Cc2cncnc2Nc2ccc(OCc3cccc(F)c3)c(Cl)c2)c1 | 2.86
9 | N#Cc1c(NC(=O)c2ccc(F)cc2)sc2c1CCCC2 | -0.45
10 | CS(=O)(=O)CCNCc1coc(-c2ccc3ncnc(Nc4ccc(OCc5ccccc5)cc4)c3c2)c1 | 1.73
11 | N#Cc1c(NC(=O)CN2CCOCC2)sc2c1CCCC2 | 2.59
12 | NS(=O)(=O)c1ccc(Nc2ncc(-c3ccccc3)o2)cc1 | 2.69
13 | COc1cc(/C=N/Nc2ncnc3[nH]ncc23)ccc1O | 13.5
14 | COC(=O)Nc1nc2ccc(Oc3ccc(NC(=O)Nc4cccc(Cl)c4)cc3)cc2[nH]1 | 0.27
15 | CNC(=O)c1cncc(/C=C/c2ccccc2Cl)c1 | 2.05
16 | COc1cc(N2CCN(C(C)C)CC2)ccc1Nc1nc(Nc2ccc(F)cc2C(N)=O)c2cc[nH]c2n1 | 6
17 | Clc1ccc(-c2nn3ncccc3c2-c2ccnc(Nc3ccccc3)n2)cc1 | 1.46

Row | SMILES | inhibition [%]
18 | Fc1ccc(-c2nn3ccccc3c2-c2ccncc2)cc1 | 2.4
19 | COc1cc2c(cc1Nc1nc(Nc3ccsc3C(N)=O)c3cc[nH]c3n1)N(C(=O)CN(C)C)CCC2(C)C | 4.41
20 | CN1CCC(n2cnc(-c3ccc(F)cc3)c2-c2ccnc(N)n2)CC1 | 2.99
21 | FC(F)(F)c1cccc(-c2nn3ncccc3c2-c2ccnc(Nc3ccc4c(c3)OCCO4)n2)c1 | 0.46
22 | CC1=C(C(=O)Nc2cc(Cl)c3[nH]ncc3c2)C(c2ccc(C(F)(F)F)cc2)CC(=O)N1 (stereo unspecified) | 16.9
23 | CS(=O)(=O)CCNCc1ccc(-c2ccc3ncnc(Nc4ccc(OCc5ccccc5)c(C(F)(F)F)c4)c3c2)o1 | 1.82
24 | Nc1nc(-c2ccc(F)cc2)c(-c2ccc3ncccc3n2)s1 | 2.78
25 | COc1cc(Nc2nccc(Nc3ccc4c(C)n[nH]c4c3)n2)cc(OC)c1OC | 2.12
26 | CN(C)CCOc1ccc(-c2nc(-c3ccncc3)c(-c3ccc4c(c3)CC/C4=N\O)[nH]2)cc1 | 2.69
27 | CCn1c(-c2nonc2N)nc2c(C#CC(C)(C)O)ncc(OC3CCNCC3)c21 | 60.5
28 | [O-][S+]1CCN(Cc2ccc(-c3ccc4ncnc(Nc5ccc(OCc6cccc(F)c6)c(Cl)c5)c4c3)o2)CC1 | 3.53
29 | COc1ccc(-c2cc(-c3c[nH]nc3-c3ccccn3)ccn2)cc1 | 3.27
30 | Cc1ccc2c(-c3ccnc(Nc4ccccc4)n3)c(-c3ccc(F)cc3)nn2n1 | 3.01
31 | COc1ccc(-c2oc3ncnc(N)c3c2-c2ccc(NC(=O)Nc3cc(C(F)(F)F)ccc3F)cc2)cc1 | 3.35
32 | CCCN(CCS(C)(=O)=O)Cc1ccc(-c2ccc3ncnc(Nc4ccc(OCc5cccc(F)c5)c(Cl)c4)c3c2)o1 | 0.95
33 | CCn1c(-c2nonc2N)nc2c(C#CC(C)(C)O)nc(OC[C@H](N)c3ccccc3)cc21 | 56.9

Biological target: T1, cGMP-dependent protein kinase 2 (Homo sapiens)
Settings: at 1 µM

Row | SMILES | inhibition [%]
34 | CC(C)(CO)CNC(=O)c1ccc2c(c1)/C(=N/Nc1ccc(S(N)(=O)=O)cc1)C(=O)N2 | 22
35 | O=C(Nc1n[nH]c2cc(-c3ccc(F)cc3)ccc12)C1CC1 | 5.58
36 | NC(=O)c1sc(-n2cnc3ccc(C(F)(F)F)cc32)cc1OCc1ccccc1Br | 5.42
37 | CCn1c(-c2nonc2N)nc2ccccc21 | 70.6
38 | c1ccc(-c2nc3n(c2-c2ccc4c(c2)OCO4)CCC3)nc1 | 2.85
39 | CCNC(=O)O[C@H]1CN[C@H](C#Cc2cc3ncnc(Nc4ccc(OCc5cccc(F)c5)c(Cl)c4)c3s2)C1 | 2.81
40 | CCn1c(-c2nonc2N)nc2cnc(Oc3cccc(NC(=O)c4ccc(N(C)C)cc4)c3)cc21 | 60.8
41 | CC(=O)Nc1cccc(C#Cc2cncnc2Nc2ccc(OCc3cccc(F)c3)c(Cl)c2)c1 | 1.98
42 | N#Cc1c(NC(=O)c2ccc(F)cc2)sc2c1CCCC2 | 3.35
43 | CS(=O)(=O)CCNCc1coc(-c2ccc3ncnc(Nc4ccc(OCc5ccccc5)cc4)c3c2)c1 | 3.41
44 | N#Cc1c(NC(=O)CN2CCOCC2)sc2c1CCCC2 | 2.65
45 | NS(=O)(=O)c1ccc(Nc2ncc(-c3ccccc3)o2)cc1 | 3.98
46 | COc1cc(/C=N/Nc2ncnc3[nH]ncc23)ccc1O | 55
47 | COC(=O)Nc1nc2ccc(Oc3ccc(NC(=O)Nc4cccc(Cl)c4)cc3)cc2[nH]1 | -0.85
48 | CNC(=O)c1cncc(/C=C/c2ccccc2Cl)c1 | 2.68
49 | COc1cc(N2CCN(C(C)C)CC2)ccc1Nc1nc(Nc2ccc(F)cc2C(N)=O)c2cc[nH]c2n1 | 25.4
50 | Clc1ccc(-c2nn3ncccc3c2-c2ccnc(Nc3ccccc3)n2)cc1 | 3.41

Row | SMILES | inhibition [%]
51 | Fc1ccc(-c2nn3ccccc3c2-c2ccncc2)cc1 | 3.57
52 | COc1cc2c(cc1Nc1nc(Nc3ccsc3C(N)=O)c3cc[nH]c3n1)N(C(=O)CN(C)C)CCC2(C)C | 9.54
53 | CN1CCC(n2cnc(-c3ccc(F)cc3)c2-c2ccnc(N)n2)CC1 | 30.7
54 | FC(F)(F)c1cccc(-c2nn3ncccc3c2-c2ccnc(Nc3ccc4c(c3)OCCO4)n2)c1 | 3.03
55 | CC1=C(C(=O)Nc2cc(Cl)c3[nH]ncc3c2)C(c2ccc(C(F)(F)F)cc2)CC(=O)N1 (stereo unspecified) | 59.7
56 | CS(=O)(=O)CCNCc1ccc(-c2ccc3ncnc(Nc4ccc(OCc5ccccc5)c(C(F)(F)F)c4)c3c2)o1 | 0.3
57 | Nc1nc(-c2ccc(F)cc2)c(-c2ccc3ncccc3n2)s1 | 4.3
58 | COc1cc(Nc2nccc(Nc3ccc4c(C)n[nH]c4c3)n2)cc(OC)c1OC | 2.71
59 | CN(C)CCOc1ccc(-c2nc(-c3ccncc3)c(-c3ccc4c(c3)CC/C4=N\O)[nH]2)cc1 | 12.3
60 | CCn1c(-c2nonc2N)nc2c(C#CC(C)(C)O)ncc(OC3CCNCC3)c21 | 83.2
61 | [O-][S+]1CCN(Cc2ccc(-c3ccc4ncnc(Nc5ccc(OCc6cccc(F)c6)c(Cl)c5)c4c3)o2)CC1 | 5.63
62 | COc1ccc(-c2cc(-c3c[nH]nc3-c3ccccn3)ccn2)cc1 | 4.61
63 | Cc1ccc2c(-c3ccnc(Nc4ccccc4)n3)c(-c3ccc(F)cc3)nn2n1 | 2.49
64 | COc1ccc(-c2oc3ncnc(N)c3c2-c2ccc(NC(=O)Nc3cc(C(F)(F)F)ccc3F)cc2)cc1 | 5.54
65 | CCCN(CCS(C)(=O)=O)Cc1ccc(-c2ccc3ncnc(Nc4ccc(OCc5cccc(F)c5)c(Cl)c4)c3c2)o1 | 1.07
66 | CCn1c(-c2nonc2N)nc2c(C#CC(C)(C)O)nc(OC[C@H](N)c3ccccc3)cc21 | 78.8
